TROY signal inh: blocks TROY-dependent signaling in reporter cells; inhibition, % at 10 µM; 0.98% of 360,000 active; AID 1347056; Q293 LMP1-TROYcd NF-kB luciferase reporter, 4 h;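 active = compounds whose plate-normalised and pattern-corrected inhibition of the luciferase reporter signal at the single screening dose is 50% or more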
TWEAK Fn14 block: inhibitors of TWEAK-Fn14 interaction signaling; inhibition, % at 10 µM; TWEAK-stimulated Fn14 reporter cells, luciferase luminescence, 8 h; 2% of 360,000 active; in the data active = inhibition above about 50%
HIF-2a inh: inhibitors of HIF-2a; 786-0 RCC cells HIF-2a reporter, luciferase luminescence, overnight; inhibition, % at 18.8 µM; 0.72% of 360,000 active;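 active = inhibition of the luminescence signal of 40% or more relative to plate controls, in a single-dose primary screen at 18.75 µM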
KKLEB tox: reduces viability of KKLEB cystic fibrosis airway cells | 0.36% of 360,000 active | KKLEB CF airway cells viability, ATPlite luminescence, overnight; stronger effect = lower value; cells stimulated with P. aeruginosa culture filtrate | activity change (cytotoxicity), % at 5 µM;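 active = corrected activity change at or below -50% at 5 µM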
CF NFkB inh: inhibitors of cystic fibrosis induced NF-kB; AID 588850; KKLEB NF-kB-GFP reporter, PAF-induced, GFP fluorescence overnight; inhibition, % at 5 µM; 0.86% of 360,000 active;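 active = at least 50% inhibition at 5 µM, scaled per plate between neutral and stimulator controls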;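 note: PAF is a Pseudomonas aeruginosa culture filtrate used as stimulus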
Peg3 prom inh-1: reduces Peg3 promoter-driven luciferase expression in HeLa; AID 588405; inhibition, % at 20 µM; 1.7% of 360,000 active; HeLa PEG-Prom luciferase reporter, luminescence, overnight;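 active = inhibition of at least 50% at 20 µM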
Peg3 prom inh-2: confirmation of Peg3 promoter inhibitors; shares compounds with Peg3 prom inh-1; HeLa PEG-Prom luciferase reporter, luminescence, overnight; inhibition, % at 20 µM; 84% of 1,300 active;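 active = at 20 µM dose, 40% or more inhibition averaged across four replicates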
Each line names hits and unclear results; the compound was inactive in the other large screens (follow-up assays come after a bar, where shown). This is a sample that favours compounds with a hit; in the whole collection about 4% have one here.

O=C(CCN1C(=O)c2ccccc2C1=O)Nc1ccc2c(c1)OCCO2	none
COc1ccccc1N(CC(=O)N/N=C/c1c(O)ccc2ccccc12)S(C)(=O)=O	Peg3 prom inh-1 50 | Peg3 prom inh-2 70
CCOC(=O)C1(CC)Oc2ccccc2C(c2ccc(OC)cc2)=C1C(=O)OC (stereo not given)	none
Cc1ccc(S(=O)(=O)NCCc2ccncc2)cc1[N+](=O)[O-]	none
COc1cc(C(=O)Nc2ccc3oc(-c4cccnc4)nc3c2)cc(OC)c1OC	Peg3 prom inh-1 52 | Peg3 prom inh-2 43
COc1ccccc1NC(=O)CCCc1nnc2n(C)c(=O)c3sccc3n12	none
CCCCC(=O)NC(c1ccc(Cl)cc1)c1ccc2cccnc2c1O (stereo not given)	Peg3 prom inh-1 62 | Peg3 prom inh-2 69
CCOC(=O)[C@]12CCC=C1N(Cc1cccc3ccccc13)C(=O)[C@H](CC(=O)NCCCOC)C2	none (no result: KKLEB tox, CF NFkB inh, Peg3 prom inh-1)
N#CC1=C(N)C(C#N)(C#N)[C@H](c2cccnc2)[C@H]2CN(C(=O)OCc3ccccc3)CC=C12	none
CC(C)CC(NS(=O)(=O)OCC(Cl)(Cl)Cl)c1ccccc1 (stereo not given)	Peg3 prom inh-1 57 | Peg3 prom inh-2 45
CC1=NN(c2cccc(C(=O)O)c2)C(=O)/C1=C\C=C/c1ccccc1	TROY signal inh 54, TWEAK Fn14 block 91, HIF-2a inh 59, CF NFkB inh 64, Peg3 prom inh-1 78 | Peg3 prom inh-2 52
CN1C/C(=C/c2cccnc2)C(=O)/C(=C/c2cccnc2)C1	TWEAK Fn14 block 65, CF NFkB inh 57, Peg3 prom inh-1 87 | Peg3 prom inh-2 inactive
COc1cc(-c2cc(C(=O)N(C)Cc3ccccc3)c3ccccc3n2)cc(OC)c1OC	Peg3 prom inh-1 56 | Peg3 prom inh-2 52
COc1ccc(N/C=C2\CCOC2=O)cc1	none
CCN1CCN(c2ncc(C(=O)Nc3cc(Cl)ccc3OC)c3ccccc23)CC1	Peg3 prom inh-1 61 | Peg3 prom inh-2 57
CC(C)NC(=O)Nc1ccc2c(c1)C(=O)N([C@H](C)CO)C[C@H](C)[C@@H](CN(C)S(C)(=O)=O)O2	none
Nc1nc(Cl)nc(N(c2ccccc2)c2ccccc2)n1	none
Cc1nn(Cc2ccccc2)c(C)c1CNC(=O)[C@H](C)N=C1NS(=O)(=O)c2ccccc21	none
COc1ccc(-c2cc(C(=O)N(C)Cc3ccccc3F)c3ccccc3n2)cc1OC	Peg3 prom inh-1 61 | Peg3 prom inh-2 60
O=C1c2ccccc2C(=O)C12OC2c1ccc(Cl)cc1Cl (stereo not given)	TWEAK Fn14 block 72, KKLEB tox -68, CF NFkB inh 96, Peg3 prom inh-1 99 | Peg3 prom inh-2 51
COC(=O)C1=C(C(=O)OC)[C@]2([C@H]3CC=CCN[C@@H](Cc4ccccc4)C(=O)N3Cc3ccccc3)C=C[C@H]1O2	none
O=C(Nc1nc2cc3c(cc2s1)OCO3)C1=COCCO1	TROY signal inh 70, TWEAK Fn14 block 101, HIF-2a inh 55, Peg3 prom inh-1 62 | Peg3 prom inh-2 64
CCCC(=O)NC(c1cccc([N+](=O)[O-])c1)c1ccc2cccnc2c1O (stereo not given)	Peg3 prom inh-1 58 | Peg3 prom inh-2 66
CCOc1ccc(N2CC(C(=O)NNC(=O)c3ccc(Br)cc3)CC2=O)cc1 (stereo not given)	none
O=C(Nc1cccnc1)C1COc2ccccc2O1 (stereo not given)	none
CCCOC(=O)c1cccc(Nc2nc(-c3cccnc3)nc3ccccc23)c1	TWEAK Fn14 block 57, Peg3 prom inh-1 96 | Peg3 prom inh-2 95
CC1CC(C)C(=O)C(C(CC2CC(=O)NC(=O)C2)OC(=O)CC(=O)c2ccccc2)C1 (stereo not given)	TWEAK Fn14 block 51, CF NFkB inh 66, Peg3 prom inh-1 81 | Peg3 prom inh-2 83
O=C(c1ccc2nsnc2c1)N1CCN(c2ccc([N+](=O)[O-])cc2)CC1	none
COc1ccc(CN2CCN(C(=O)c3cc(-c4cccnc4)nc4ccc(Cl)cc34)CC2)c(OC)c1OC	Peg3 prom inh-1 94 | Peg3 prom inh-2 56
Cc1c(CN(C)C)c2c(n1C)C(=O)c1ccc(Br)cc1-2	none
O=C(c1cc(-c2ccccn2)nc2ccc(Cl)cc12)N1CCN(CCc2ccccc2)CC1	Peg3 prom inh-1 51 | Peg3 prom inh-2 inactive
O=C(Nc1cccc(C(=O)N2CCCC2)c1)C1CCCCC1	none
O=C(N/N=C/c1sc(N2CCOCC2)nc1-c1ccccc1)c1cccc(S(=O)(=O)N2CCOCC2)c1	Peg3 prom inh-1 68 | Peg3 prom inh-2 68
CSc1ncc(Cl)c(C(=O)Nc2cccc3ccccc23)n1	none
OCC1OC(n2ccc3c(NO)ncnc32)C(O)C1O (stereo not given)	TWEAK Fn14 block 82, KKLEB tox -92, CF NFkB inh 86, Peg3 prom inh-1 100 | Peg3 prom inh-2 98
COCCNC(=O)/C(C#N)=C/c1cn(CC(=O)NCc2ccco2)c2ccccc12	none
O=C(CCc1nnc2ccc(NCc3ccco3)nn12)Nc1ccccc1F	none
Cc1c(NC(=O)NC(=O)c2ccc(F)cc2)c(=O)n(-c2ccccc2)n1C	none
N/C(=N\OC(=O)c1ccccc1)c1ccccn1	TROY signal inh 75, TWEAK Fn14 block 96, Peg3 prom inh-1 95 | Peg3 prom inh-2 inactive
Cc1ccc(NC(=O)C2CCN(C(=O)c3ccccc3C)CC2)cc1	none
COc1ccc(CC(N)c2csc(NC(=O)NCc3ccccc3)n2)cc1 (stereo not given)	none
CN[C@H]1C[C@H]2c3[nH]c4ccc(-c5cccc(C)c5)cc4c3CCN2C[C@H]1[C@H](C)O	Peg3 prom inh-1 90 | Peg3 prom inh-2 98
COCCNC(=O)C1(C)CCCN(C(=O)c2cnc3ccccc3n2)C1 (stereo not given)	none
O=C(NCc1ccccc1)C(C1CC1)n1c(CSCCOc2ccccc2)nc2ccccc21 (stereo not given)	none (no result: TROY signal inh, TWEAK Fn14 block, KKLEB tox, CF NFkB inh, Peg3 prom inh-1)
Clc1ccccc1OCc1nc(-c2ccccn2)no1	none
O=C(CNC(=O)N1CC(=O)Nc2ccccc21)Nc1ccc(F)c(Cl)c1	none
CS(=O)(=O)c1sc(C#N)c2c1C(=O)CC(c1ccccc1)C2 (stereo not given)	TROY signal inh 80, TWEAK Fn14 block 64, HIF-2a inh 95, CF NFkB inh 81, Peg3 prom inh-1 98 | Peg3 prom inh-2 97
Nc1ccc(-c2nc3ccc(N)cc3[nH]2)cc1	none
